Measurements published in the supplement of paper PMC10849652.
Targets with a hit are over-represented here; the source holds about 7,900 in all. About 0.6% of all pairs of compound and target were hits. A number with no mark means an inactive call.

Assays:
Test in all cases: log2 fold change, soluble protein after heating vs DMSO (PISA); higher = thermal stabilisation; K562 cells, 10 uM, 30 min; active = over 0.2 and 3.5 SD of the protein, either way, in both replicates (recomputed)
[1] = compound: CS(=O)(=O)c1ccc(-c2cnc(N)c(C(=O)Nc3ccccc3)n2)cc1
Summary of the method: (§1)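 K562 cells (2×10^6 cells/mL) were treated with 10 μM compound for 30 min, and aliquots were heated for 3 min over 48°C-58°C. Pooled aliquots were extracted in PBS with 0.5% NP-40 at 4°C, and the supernatant after 21,000xg for 90 min was measured by TMTpro 16plex LC-MS/MS with channel sums equalised. Reported thermal stability, relative to control samples and from duplicates, is a log2 fold change.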

[2] = compound: C[C@@H](Oc1cc(-c2cnn(C3CCNCC3)c2)cnc1N)c1c(Cl)ccc(F)c1Cl [crizotinib]
Summary of the method: as §1

[3] = compound: C[C@@H]1COCCN1C2=NC(=NC(=C2)C3(CC3)S(=O)(=O)C)C4=C5C=CNC5=CC=C4
Summary of the method: as §1

[4] = compound: C[C@H](C1=CC=C(C=C1)C(=O)NC2=C3C=CNC3=NC=C2)N
Summary of the method: as §1

[5] = compound: C[C@H](Nc1ncnc2nc[nH]c12)c1cc2cccc(Cl)c2c(=O)n1-c1ccccc1 [duvelisib]
Summary of the method: as §1

[6] = compound: Cc1cc(Nc2cc(CN3CCOCC3)c3nc(C)c(Cc4ccc(Cl)cc4F)n3n2)n[nH]1 [gandotinib]
Summary of the method: as §1

[7] = compound: Cc1cc(Nc2cc(N3CCN(C)CC3)nc(Sc3ccc(NC(=O)C4CC4)cc3)n2)n[nH]1 [tozasertib]
Summary of the method: as §1

[8] = compound: Cc1cc(SCc2sc(-c3ccc(C(F)(F)F)cc3)nc2C)ccc1OCC(=O)O
Summary of the method: as §1

[9] = compound: Cc1ccc(-n2nc(C(C)(C)C)cc2NC(=O)Nc2ccc(OCCN3CCOCC3)c3ccccc23)cc1 [doramapimod]
Summary of the method: as §1

[10] = compound: Cc1ccc(C(=O)N(CCCN)[C@@H](c2nc3cc(Cl)ccc3c(=O)n2Cc2ccccc2)C(C)C)cc1 [ispinesib]
Summary of the method: as §1

Target: CHCHD1 (UniProt Q96BP2)
- log2 fold change [1]: -0.115
- log2 fold change [2]: -0.54 (active)
- log2 fold change [3]: -0.203
- log2 fold change [4]: -0.067
- log2 fold change [5]: -0.061
- log2 fold change [6]: -0.085
- log2 fold change [7]: -0.045
- log2 fold change [8]: 0.036
- log2 fold change [9]: -0.087
- log2 fold change [10]: 0.06

Target: CCAR2 isoform 2 (UniProt Q8N163)
- log2 fold change [1]: -0.037
- log2 fold change [2]: 0.024
- log2 fold change [3]: 0.046
- log2 fold change [4]: 0.011
- log2 fold change [5]: -0.001
- log2 fold change [6]: -0.093
- log2 fold change [7]: 0.103
- log2 fold change [8]: 0.169
- log2 fold change [9]: -0.009
- log2 fold change [10]: -0.063

Target: CHMP4C (UniProt Q96CF2)
Chain of UniProt Q96CF2 (Q96CF2 whole entry, looked up): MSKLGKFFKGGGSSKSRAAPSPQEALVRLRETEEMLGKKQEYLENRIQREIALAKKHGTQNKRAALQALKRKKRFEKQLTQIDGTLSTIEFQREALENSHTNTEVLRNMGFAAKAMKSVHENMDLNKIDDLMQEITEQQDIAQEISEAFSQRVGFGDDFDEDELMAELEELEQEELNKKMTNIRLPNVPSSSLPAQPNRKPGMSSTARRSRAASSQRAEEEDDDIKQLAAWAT
- log2 fold change [1]: -0.044
- log2 fold change [2]: -0.007
- log2 fold change [3]: -0.256
- log2 fold change [4]: -0.003
- log2 fold change [5]: 0.067
- log2 fold change [6]: 0.073
- log2 fold change [7]: -0.024
- log2 fold change [8]: 0.03
- log2 fold change [9]: -0.046
- log2 fold change [10]: -0.079

Target: CCM2 isoform 2 (UniProt Q9BSQ5)
Chain of UniProt Q9BSQ5 (Q9BSQ5 whole entry, looked up): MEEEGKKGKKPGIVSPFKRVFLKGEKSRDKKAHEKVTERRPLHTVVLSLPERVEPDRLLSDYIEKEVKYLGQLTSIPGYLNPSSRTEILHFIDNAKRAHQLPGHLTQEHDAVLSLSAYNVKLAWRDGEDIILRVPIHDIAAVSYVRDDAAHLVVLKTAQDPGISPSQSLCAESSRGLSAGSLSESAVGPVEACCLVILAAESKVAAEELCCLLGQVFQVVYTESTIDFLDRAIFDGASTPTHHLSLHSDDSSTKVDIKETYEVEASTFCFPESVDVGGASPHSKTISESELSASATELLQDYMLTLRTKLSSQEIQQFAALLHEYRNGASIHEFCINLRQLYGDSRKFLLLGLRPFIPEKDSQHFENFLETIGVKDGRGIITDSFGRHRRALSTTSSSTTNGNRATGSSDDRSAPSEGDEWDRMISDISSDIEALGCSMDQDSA
- log2 fold change [1]: 0.088
- log2 fold change [2]: -0.022
- log2 fold change [3]: -0.016
- log2 fold change [4]: 0.003
- log2 fold change [5]: -0.02
- log2 fold change [6]: 0.026
- log2 fold change [7]: 0.132
- log2 fold change [8]: -0.067
- log2 fold change [9]: 0.013
- log2 fold change [10]: -0.043

Target: CD81 (UniProt P60033)
Chain of UniProt P60033 (P60033 whole entry, looked up): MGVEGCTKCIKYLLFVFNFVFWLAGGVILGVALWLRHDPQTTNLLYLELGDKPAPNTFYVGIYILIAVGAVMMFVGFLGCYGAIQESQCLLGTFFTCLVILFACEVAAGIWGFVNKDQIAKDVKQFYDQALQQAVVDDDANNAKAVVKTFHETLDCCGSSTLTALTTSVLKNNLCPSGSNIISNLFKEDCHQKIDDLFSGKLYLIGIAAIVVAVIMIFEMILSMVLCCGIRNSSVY
- log2 fold change [1]: -0.03
- log2 fold change [2]: 0.162
- log2 fold change [3]: 0.107
- log2 fold change [4]: -0.232
- log2 fold change [5]: -0.041
- log2 fold change [6]: 0.019
- log2 fold change [7]: -0.007
- log2 fold change [8]: -0.084
- log2 fold change [9]: -0.025
- log2 fold change [10]: 0.207

Target: CHERP (UniProt Q8IWX8)
Chain of UniProt Q8IWX8 (Q8IWX8 whole entry, looked up): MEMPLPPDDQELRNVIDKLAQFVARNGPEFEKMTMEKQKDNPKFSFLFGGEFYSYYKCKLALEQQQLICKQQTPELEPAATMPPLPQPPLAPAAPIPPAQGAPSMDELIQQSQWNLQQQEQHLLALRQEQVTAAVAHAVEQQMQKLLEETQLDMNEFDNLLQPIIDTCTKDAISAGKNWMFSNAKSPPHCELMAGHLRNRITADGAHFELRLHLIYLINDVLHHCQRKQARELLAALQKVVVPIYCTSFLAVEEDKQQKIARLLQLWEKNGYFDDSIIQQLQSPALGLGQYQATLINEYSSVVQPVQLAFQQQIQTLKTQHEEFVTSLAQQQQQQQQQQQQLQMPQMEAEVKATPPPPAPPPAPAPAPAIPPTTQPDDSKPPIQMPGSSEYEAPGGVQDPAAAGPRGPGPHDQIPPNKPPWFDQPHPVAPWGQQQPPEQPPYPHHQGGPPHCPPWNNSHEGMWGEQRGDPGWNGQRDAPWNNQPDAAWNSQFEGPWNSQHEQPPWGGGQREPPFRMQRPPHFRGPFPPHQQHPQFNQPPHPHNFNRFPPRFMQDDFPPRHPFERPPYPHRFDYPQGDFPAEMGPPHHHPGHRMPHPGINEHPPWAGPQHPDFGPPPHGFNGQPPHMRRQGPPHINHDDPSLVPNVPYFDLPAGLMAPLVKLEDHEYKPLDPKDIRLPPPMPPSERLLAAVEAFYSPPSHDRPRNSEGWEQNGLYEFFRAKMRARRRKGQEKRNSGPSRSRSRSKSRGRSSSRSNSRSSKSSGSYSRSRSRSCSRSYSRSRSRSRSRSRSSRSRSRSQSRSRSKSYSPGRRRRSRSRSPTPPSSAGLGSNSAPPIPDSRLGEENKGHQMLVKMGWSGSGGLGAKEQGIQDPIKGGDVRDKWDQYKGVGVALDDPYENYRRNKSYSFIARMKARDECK
- log2 fold change [1]: -0.087
- log2 fold change [2]: -0.108
- log2 fold change [3]: 0.109
- log2 fold change [4]: 0.009
- log2 fold change [5]: -0.025
- log2 fold change [6]: -0.047
- log2 fold change [7]: 0.08
- log2 fold change [8]: 0.138
- log2 fold change [9]: 0.01
- log2 fold change [10]: -0.004

Target: COASY isoform 2 (UniProt Q13057)
- log2 fold change [1]: -0.052
- log2 fold change [2]: -0.071
- log2 fold change [3]: 0.133
- log2 fold change [4]: -0.09
- log2 fold change [5]: 0.058
- log2 fold change [6]: -0.058
- log2 fold change [7]: -0.031
- log2 fold change [8]: 0.045
- log2 fold change [9]: -0.063
- log2 fold change [10]: -0.057

Target: CDK13 (UniProt Q14004)
- log2 fold change [1]: -0.075
- log2 fold change [2]: -0.124
- log2 fold change [3]: -0.036
- log2 fold change [4]: 0.095
- log2 fold change [5]: 0.043
- log2 fold change [6]: -0.414 (active)
- log2 fold change [7]: -0.118
- log2 fold change [8]: 0.141
- log2 fold change [9]: -0.006
- log2 fold change [10]: 0.063

Target: CSNK2A2 (UniProt P19784)
- log2 fold change [1]: 0.068
- log2 fold change [2]: -0.132
- log2 fold change [3]: 0.039
- log2 fold change [4]: -0.234 (active)
- log2 fold change [5]: 0.032
- log2 fold change [6]: -0.097
- log2 fold change [7]: -0.029
- log2 fold change [8]: 0.013
- log2 fold change [9]: 0.007
- log2 fold change [10]: 0.084

Target: CLCN3 isoform 2 (UniProt P51790)
Chain of UniProt P51790 (P51790 whole entry, looked up): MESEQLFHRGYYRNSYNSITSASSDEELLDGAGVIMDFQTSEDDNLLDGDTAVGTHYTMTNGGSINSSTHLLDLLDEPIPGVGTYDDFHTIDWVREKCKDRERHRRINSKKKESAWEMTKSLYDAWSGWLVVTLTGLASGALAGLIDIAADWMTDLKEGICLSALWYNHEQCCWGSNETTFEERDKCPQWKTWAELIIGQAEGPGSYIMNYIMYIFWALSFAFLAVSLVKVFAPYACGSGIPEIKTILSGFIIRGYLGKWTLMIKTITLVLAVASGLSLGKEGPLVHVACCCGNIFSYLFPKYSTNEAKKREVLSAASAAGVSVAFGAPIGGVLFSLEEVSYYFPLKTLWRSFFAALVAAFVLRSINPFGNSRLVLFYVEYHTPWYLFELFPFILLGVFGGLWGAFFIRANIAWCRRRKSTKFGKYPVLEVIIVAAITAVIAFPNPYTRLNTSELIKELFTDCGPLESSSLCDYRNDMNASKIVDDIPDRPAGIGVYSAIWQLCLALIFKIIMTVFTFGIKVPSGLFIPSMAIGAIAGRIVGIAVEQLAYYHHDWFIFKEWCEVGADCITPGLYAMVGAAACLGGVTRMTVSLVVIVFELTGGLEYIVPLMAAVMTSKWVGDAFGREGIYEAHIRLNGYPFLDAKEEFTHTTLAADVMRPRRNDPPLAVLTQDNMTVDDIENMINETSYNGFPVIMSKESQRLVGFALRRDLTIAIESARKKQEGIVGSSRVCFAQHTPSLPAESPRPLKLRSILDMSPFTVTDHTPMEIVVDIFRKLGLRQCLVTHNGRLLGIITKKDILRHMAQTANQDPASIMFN
- log2 fold change [1]: -0.008
- log2 fold change [2]: -0.074
- log2 fold change [3]: 0.09
- log2 fold change [4]: -0.142
- log2 fold change [5]: 0.015
- log2 fold change [6]: 0.02
- log2 fold change [7]: 0.002
- log2 fold change [8]: -0.011
- log2 fold change [9]: 0.009
- log2 fold change [10]: -0.25

Target: CIZ1 (UniProt Q9ULV3)
Chain of UniProt Q9ULV3 (Q9ULV3 whole entry, looked up): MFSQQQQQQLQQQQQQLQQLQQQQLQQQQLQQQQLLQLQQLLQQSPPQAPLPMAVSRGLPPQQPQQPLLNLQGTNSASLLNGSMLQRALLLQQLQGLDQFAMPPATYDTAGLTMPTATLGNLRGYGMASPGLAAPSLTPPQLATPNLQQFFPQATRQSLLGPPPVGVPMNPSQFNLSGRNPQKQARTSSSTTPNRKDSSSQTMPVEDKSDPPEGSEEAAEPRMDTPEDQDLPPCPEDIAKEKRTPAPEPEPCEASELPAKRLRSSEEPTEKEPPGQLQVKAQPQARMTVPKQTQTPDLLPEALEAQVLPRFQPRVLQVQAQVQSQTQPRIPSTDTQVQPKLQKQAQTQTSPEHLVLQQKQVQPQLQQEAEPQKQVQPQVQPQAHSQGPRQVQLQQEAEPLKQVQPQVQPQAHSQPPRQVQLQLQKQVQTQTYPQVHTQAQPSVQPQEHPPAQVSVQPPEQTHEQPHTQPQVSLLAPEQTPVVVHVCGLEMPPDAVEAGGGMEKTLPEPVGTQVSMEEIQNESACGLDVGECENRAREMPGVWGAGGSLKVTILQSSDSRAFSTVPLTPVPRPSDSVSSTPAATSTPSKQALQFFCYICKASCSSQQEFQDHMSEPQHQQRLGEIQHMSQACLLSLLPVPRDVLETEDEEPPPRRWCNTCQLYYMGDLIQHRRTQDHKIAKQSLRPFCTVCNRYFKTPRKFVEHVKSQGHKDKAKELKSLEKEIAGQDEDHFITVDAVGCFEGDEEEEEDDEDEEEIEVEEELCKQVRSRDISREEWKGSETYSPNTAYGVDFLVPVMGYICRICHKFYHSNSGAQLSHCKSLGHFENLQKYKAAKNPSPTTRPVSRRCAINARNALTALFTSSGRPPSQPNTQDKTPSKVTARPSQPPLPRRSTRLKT
- log2 fold change [1]: -0.008
- log2 fold change [2]: -0.097
- log2 fold change [3]: 0.017
- log2 fold change [4]: -0.079
- log2 fold change [5]: 0.004
- log2 fold change [6]: -0.121
- log2 fold change [7]: 0.022
- log2 fold change [8]: 0.016
- log2 fold change [9]: 0.005
- log2 fold change [10]: -0.015

Target: CDK11B (UniProt P21127)
- log2 fold change [1]: 0.025
- log2 fold change [2]: 1.24 (active)
- log2 fold change [3]: 0.052
- log2 fold change [4]: 0.166
- log2 fold change [5]: 0.099
- log2 fold change [6]: 0.105
- log2 fold change [7]: 0.018
- log2 fold change [8]: 0.007
- log2 fold change [9]: 0
- log2 fold change [10]: 0.022

Target: COMT (UniProt P21964)
Chain of UniProt P21964 (P21964 whole entry, looked up): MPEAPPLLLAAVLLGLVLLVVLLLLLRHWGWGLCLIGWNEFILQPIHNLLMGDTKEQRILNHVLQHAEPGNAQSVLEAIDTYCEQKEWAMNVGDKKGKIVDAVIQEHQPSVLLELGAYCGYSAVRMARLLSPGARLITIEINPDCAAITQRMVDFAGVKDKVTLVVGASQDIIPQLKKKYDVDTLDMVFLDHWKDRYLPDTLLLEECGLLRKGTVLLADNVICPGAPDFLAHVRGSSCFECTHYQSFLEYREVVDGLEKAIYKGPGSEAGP
- log2 fold change [1]: 0.04
- log2 fold change [2]: 0.352 (active)
- log2 fold change [3]: 0.053
- log2 fold change [4]: -0.081
- log2 fold change [5]: 0.109
- log2 fold change [6]: 0.031
- log2 fold change [7]: -0.028
- log2 fold change [8]: 0.02
- log2 fold change [9]: 0
- log2 fold change [10]: 0.235 (active)

Target: CDC37L1 (UniProt Q7L3B6)
Chain of UniProt Q7L3B6 (Q7L3B6 whole entry, looked up): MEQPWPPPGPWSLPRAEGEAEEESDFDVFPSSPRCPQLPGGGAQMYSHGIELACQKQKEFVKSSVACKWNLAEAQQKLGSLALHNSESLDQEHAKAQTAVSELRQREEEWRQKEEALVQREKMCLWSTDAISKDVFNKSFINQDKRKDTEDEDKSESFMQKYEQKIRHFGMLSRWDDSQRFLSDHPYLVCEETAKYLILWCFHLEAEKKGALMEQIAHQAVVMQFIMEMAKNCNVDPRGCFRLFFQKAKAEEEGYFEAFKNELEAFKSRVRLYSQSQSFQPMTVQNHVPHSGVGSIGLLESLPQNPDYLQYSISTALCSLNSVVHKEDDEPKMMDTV
- log2 fold change [1]: 0.007
- log2 fold change [2]: 0.036
- log2 fold change [3]: 0.148
- log2 fold change [4]: -0.013
- log2 fold change [5]: -0.039
- log2 fold change [6]: -0.091
- log2 fold change [7]: -0.093
- log2 fold change [8]: 0.117
- log2 fold change [9]: -0.036
- log2 fold change [10]: 0.005

Target: CMTR1 (UniProt Q8N1G2)
Chain of UniProt Q8N1G2 (Q8N1G2 whole entry, looked up): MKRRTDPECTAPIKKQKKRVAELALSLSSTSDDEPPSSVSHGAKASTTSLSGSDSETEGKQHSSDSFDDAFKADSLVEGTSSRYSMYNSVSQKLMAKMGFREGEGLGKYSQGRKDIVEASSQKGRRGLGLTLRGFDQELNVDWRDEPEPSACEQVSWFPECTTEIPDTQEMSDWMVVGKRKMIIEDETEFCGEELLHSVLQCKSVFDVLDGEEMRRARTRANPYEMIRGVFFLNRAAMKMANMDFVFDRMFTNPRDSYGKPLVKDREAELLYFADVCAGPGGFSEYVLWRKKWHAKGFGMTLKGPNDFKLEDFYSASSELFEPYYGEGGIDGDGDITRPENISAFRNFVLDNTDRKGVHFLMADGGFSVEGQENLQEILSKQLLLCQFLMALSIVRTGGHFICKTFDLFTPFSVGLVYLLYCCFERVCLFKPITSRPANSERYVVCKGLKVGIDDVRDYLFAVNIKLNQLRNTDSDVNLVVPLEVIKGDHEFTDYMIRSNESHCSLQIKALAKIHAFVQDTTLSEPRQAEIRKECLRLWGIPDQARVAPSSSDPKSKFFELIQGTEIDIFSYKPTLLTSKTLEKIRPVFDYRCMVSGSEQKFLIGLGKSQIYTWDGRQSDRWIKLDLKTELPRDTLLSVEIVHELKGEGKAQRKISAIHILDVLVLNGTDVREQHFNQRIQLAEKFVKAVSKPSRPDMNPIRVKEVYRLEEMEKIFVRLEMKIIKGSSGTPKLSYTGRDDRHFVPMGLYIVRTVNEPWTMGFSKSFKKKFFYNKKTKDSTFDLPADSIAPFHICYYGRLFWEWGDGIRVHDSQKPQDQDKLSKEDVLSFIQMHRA
- log2 fold change [1]: 0.02
- log2 fold change [2]: 0.014
- log2 fold change [3]: 0.011
- log2 fold change [4]: 0.059
- log2 fold change [5]: 0.05
- log2 fold change [6]: 0.025
- log2 fold change [7]: 0.002
- log2 fold change [8]: 0.029
- log2 fold change [9]: -0.036
- log2 fold change [10]: -0.002
